{"source": "PubChem BioAssay AID434961", "about": "(Broad Institute, 2010)", "note": "The whole screen tested about 7,700 compounds, of which about 15 (0.2%) were called active. Not shown: some 6% with an inconclusive outcome.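 How the source made its calls: active means more than half of replicate wells with inhibition above about 18% (limit read from the data, passing the limit was not always enough); inconclusive means exactly half of replicate wells above that limit; inactive means fewer than half of replicates above it.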 The entries come from a sample that favours actives as a whole."}
{"target": "Regulator of chromosome condensation (Homo sapiens) + GTP-binding nuclear protein Ran (Homo sapiens) + Importin subunit beta-1 (Homo sapiens) (UniProt P18754+P62826+Q14974)", "assay": "inhibitors of Ran–importin-beta complex formation, primary screen, biochemical, CFP-Ran/YFP-importin-beta FRET, RCC1, cell-free (AID 434961);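 further: 0% = DMSO wells and 100% inhibition = RanGDP control wells on each plate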", "details": "stronger effect = higher value, concentration not given here"}
{"molecule": "Cc1noc(C)c1NC(=O)N(C)C[C@@H]1Oc2ccc(NC(=O)Cc3ccccc3)cc2C(=O)N([C@@H](C)CO)C[C@H]1C", "inhibition": "6.07% (inactive)"}
{"molecule": "CC(C)NC(=O)Nc1ccc2c(c1)C(=O)N([C@@H](C)CO)C[C@@H](C)[C@H](CN(C)S(=O)(=O)c1cccs1)OCCCC[C@H](C)O2", "inhibition": "3.77% (inactive)"}
{"molecule": "C[C@@H]1CN([C@H](C)CO)C(=O)c2cc(NS(=O)(=O)c3cn(C)cn3)ccc2O[C@H]1CN(C)C(=O)Nc1ccc2c(c1)OCO2", "inhibition": "0.416% (inactive)"}
{"molecule": "C[C@H](CO)N1C[C@H](C)[C@H](CN(C)CC2CC2)Oc2ccc(NC(=O)Nc3ccc4c(c3)OCO4)cc2CC1=O", "inhibition": "-0.0887% (inactive)"}
{"molecule": "COC(=O)N(C)C[C@@H]1OCc2cn(nn2)CCCC(=O)N([C@@H](C)CO)C[C@@H]1C", "inhibition": "2.64% (inactive)"}
{"molecule": "C[C@H]1CN([C@@H](C)CO)C(=O)c2cccc(NS(=O)(=O)c3cn(C)cn3)c2O[C@@H]1CN(C)CC1CC1", "inhibition": "-0.875% (inactive)"}
{"molecule": "COC(=O)N(C)C[C@H]1OCc2cn(nn2)CCCC(=O)N([C@H](C)CO)C[C@@H]1C", "inhibition": "-1.56% (inactive)"}
{"molecule": "COc1ccc(CN(C)C[C@H]2Oc3ccc(NC(=O)Nc4c(C)noc4C)cc3CC(=O)N([C@H](C)CO)C[C@@H]2C)cc1", "inhibition": "-6.52% (inactive)"}
{"molecule": "C[C@@H]1CN([C@H](C)CO)C(=O)Cc2cc(NC(=O)Nc3ccccc3)ccc2O[C@@H]1CN(C)C(=O)Nc1ccc(C(F)(F)F)cc1", "inhibition": "-1.14% (inactive)"}
{"molecule": "C[C@@H]1CCCCO[C@@H](CN(C)C(=O)c2ccncc2)[C@@H](C)CN([C@@H](C)CO)C(=O)c2cc(NS(=O)(=O)c3cccs3)ccc2O1", "inhibition": "-2.75% (inactive)"}
{"molecule": "C[C@@H]1CN([C@@H](C)CO)C(=O)CCCn2nncc2CO[C@@H]1CN(C)C", "inhibition": "4.43% (inactive)"}
{"molecule": "CC(C)NC(=O)N(C)C[C@@H]1Oc2c(NS(=O)(=O)c3ccccc3)cccc2C(=O)N([C@H](C)CO)C[C@H]1C", "inhibition": "4.93% (inactive)"}
{"molecule": "Cc1noc(C)c1NC(=O)Nc1ccc2c(c1)CC(=O)N([C@H](C)CO)C[C@@H](C)[C@H](CN(C)S(=O)(=O)c1ccccc1)O2", "inhibition": "0.923% (inactive)"}
{"molecule": "C[C@@H]1CCCCO[C@H](CN(C)C(=O)C2CCCCC2)[C@H](C)CN([C@@H](C)CO)C(=O)c2cc(NC(=O)c3ccncc3)ccc2O1", "inhibition": "2% (inactive)"}
{"molecule": "C[C@H](CO)N1C[C@H](C)[C@@H](CN(C)C(=O)Nc2ccc(F)cc2)Oc2c(NS(=O)(=O)c3ccc(Cl)cc3)cccc2C1=O", "inhibition": "2.75% (inactive)"}
{"molecule": "Cc1noc(C)c1S(=O)(=O)Nc1ccc2c(c1)CC(=O)N([C@H](C)CO)C[C@H](C)[C@H](CN(C)C(=O)Nc1cccc3ccccc13)O2", "inhibition": "5.9% (inactive)"}
{"molecule": "C[C@@H]1CCCCO[C@H](CN(C)Cc2ccncc2)[C@H](C)CN([C@H](C)CO)C(=O)c2cc(NS(C)(=O)=O)ccc2O1", "inhibition": "0.0179% (inactive)"}
{"molecule": "C[C@@H]1CN([C@H](C)CO)C(=O)Cc2cc(NC(=O)Cc3ccccc3)ccc2O[C@@H]1CN(C)S(=O)(=O)c1cccs1", "inhibition": "-2.73% (inactive)"}
{"molecule": "C[C@H]1CCCCO[C@@H](CN(C)Cc2ccncc2)[C@@H](C)CN([C@@H](C)CO)C(=O)c2cc(N(C)C)ccc2O1", "inhibition": "1.7% (inactive)"}
{"molecule": "C[C@H](CO)N1C[C@H](C)[C@H](CN(C)C(=O)Nc2ccccc2)Oc2c(NC(=O)c3ccc(-c4nccs4)cc3)cccc2C1=O", "inhibition": "-2.67% (inactive)"}
{"molecule": "C[C@@H]1CN([C@H](C)CO)C(=O)c2cccc(NC(=O)c3ccc(-c4nccs4)cc3)c2O[C@@H]1CN(C)C(=O)Nc1ccccc1", "inhibition": "-1.55% (inactive)"}
{"molecule": "Cc1noc(C)c1NC(=O)N(C)C[C@@H]1Oc2c(NC(=O)c3ccc(-c4nccs4)cc3)cccc2C(=O)N([C@@H](C)CO)C[C@@H]1C", "inhibition": "-3.18% (inactive)"}
{"molecule": "COc1ccc(CN(C)C[C@@H]2Oc3c(NS(=O)(=O)c4cn(C)cn4)cccc3C(=O)N([C@H](C)CO)C[C@@H]2C)cc1", "inhibition": "-1.87% (inactive)"}
{"molecule": "CC(C)NC(=O)N(C)C[C@H]1OCCCC[C@H](C)Oc2ccc(NC(=O)CCCN(C)C)cc2C(=O)N([C@H](C)CO)C[C@@H]1C", "inhibition": "-1.47% (inactive)"}
{"molecule": "C[C@@H]1CN([C@H](C)CO)C(=O)c2cc(NS(=O)(=O)c3cn(C)cn3)ccc2O[C@H]1CN(C)C(=O)Nc1ccc(F)cc1", "inhibition": "9.51% (inactive)"}
{"molecule": "C[C@@H]1CN([C@@H](C)CO)C(=O)c2cc(NC(=O)Nc3cccc4ccccc34)ccc2O[C@H]1CN(C)C(=O)Nc1cccc2ccccc12", "inhibition": "-2.16% (inactive)"}
{"molecule": "CC(C)NC(=O)N(C)C[C@H]1Oc2ccc(N(C)C)cc2CC(=O)N([C@H](C)CO)C[C@@H]1C", "inhibition": "0.831% (inactive)"}
{"molecule": "C[C@@H]1CCCCO[C@@H](CN(C)C(=O)CCCN(C)C)[C@H](C)CN([C@@H](C)CO)C(=O)c2cc(N(C)C)ccc2O1", "inhibition": "1.1% (inactive)"}
{"molecule": "C[C@@H]1CN([C@@H](C)CO)C(=O)c2cccc(NS(=O)(=O)c3cccs3)c2O[C@@H]1CN(C)Cc1ccc(C(=O)O)cc1", "inhibition": "-3.95% (inactive)"}
{"molecule": "C[C@@H]1CN([C@@H](C)CO)C(=O)c2cccc(NC(=O)c3cnccn3)c2O[C@H]1CN(C)C(=O)NC1CCCCC1", "inhibition": "0.00388% (inactive)"}
{"molecule": "C[C@@H]1CN([C@@H](C)CO)C(=O)c2cccc(NC(=O)c3ccncc3)c2O[C@H]1CN(C)S(=O)(=O)c1cccs1", "inhibition": "0.118% (inactive)"}
{"molecule": "C[C@@H]1CCCCO[C@H](CN(C)C(=O)CCCN(C)C)[C@@H](C)CN([C@H](C)CO)C(=O)c2cc(NS(=O)(=O)c3cccs3)ccc2O1", "inhibition": "-2.86% (inactive)"}
{"molecule": "C[C@H]1CN([C@@H](C)CO)C(=O)Cc2cc(NC(=O)Cc3cn(C)c4ccccc34)ccc2O[C@@H]1CN(C)C(=O)Nc1ccccc1", "inhibition": "0.0312% (inactive)"}
{"molecule": "C[C@H]1CN([C@@H](C)CO)C(=O)CCCn2nncc2CO[C@H]1CN(C)C(=O)Nc1ccccc1F", "inhibition": "0.229% (inactive)"}
{"molecule": "Cc1noc(C)c1S(=O)(=O)N(C)C[C@@H]1Oc2ccc(NC(=O)C3CCCCC3)cc2CC(=O)N([C@@H](C)CO)C[C@@H]1C", "inhibition": "-3.61% (inactive)"}
{"molecule": "C[C@@H]1CN([C@@H](C)CO)C(=O)Cc2cc(NC(=O)Nc3ccc(C(F)(F)F)cc3)ccc2O[C@@H]1CN(C)C(=O)NC1CCCCC1", "inhibition": "1.62% (inactive)"}
{"molecule": "C[C@H]1CN([C@@H](C)CO)C(=O)c2cccc(NS(=O)(=O)c3ccc(Cl)cc3)c2O[C@@H]1CN(C)C(=O)Nc1ccc(F)cc1", "inhibition": "0.723% (inactive)"}
{"molecule": "C[C@@H]1CCCCO[C@H](CN(C)C)[C@H](C)CN([C@H](C)CO)C(=O)c2cc(NC(=O)Nc3ccc4c(c3)OCO4)ccc2O1", "inhibition": "7.53% (inactive)"}
{"molecule": "C[C@@H]1CCCCO[C@@H](CN(C)C(=O)CCC(F)(F)F)[C@H](C)CN([C@@H](C)CO)C(=O)c2cc(NS(=O)(=O)c3ccccc3)ccc2O1", "inhibition": "-3.22% (inactive)"}
{"molecule": "C[C@H](CO)N1C[C@H](C)[C@H](CN(C)S(=O)(=O)c2cccs2)Oc2c(NC(=O)Nc3ccc(C(F)(F)F)cc3)cccc2C1=O", "inhibition": "3.84% (inactive)"}
{"molecule": "COc1ccc(S(=O)(=O)N(C)C[C@@H]2Oc3ccc(NS(=O)(=O)c4ccc(Cl)cc4)cc3C(=O)N([C@H](C)CO)C[C@@H]2C)cc1", "inhibition": "1.93% (inactive)"}
{"molecule": "CC(C)NC(=O)N(C)C[C@@H]1OCCCC[C@H](C)Oc2ccc(NC(=O)CCC(F)(F)F)cc2C(=O)N([C@@H](C)CO)C[C@H]1C", "inhibition": "-1.88% (inactive)"}
{"molecule": "C[C@@H]1CCCCO[C@@H](CN(C)S(C)(=O)=O)[C@H](C)CN([C@H](C)CO)C(=O)c2cc(NS(=O)(=O)c3ccccc3)ccc2O1", "inhibition": "-0.778% (inactive)"}
{"molecule": "C[C@H]1CCCCO[C@H](CN(C)Cc2ccc(C(=O)O)cc2)[C@@H](C)CN([C@@H](C)CO)C(=O)c2cc(NC(=O)Nc3ccc(F)cc3)ccc2O1", "inhibition": "5.7% (inactive)"}
{"molecule": "Cc1noc(C)c1NC(=O)N(C)C[C@@H]1Oc2ccc(NC(=O)C3CC3)cc2CC(=O)N([C@@H](C)CO)C[C@H]1C", "inhibition": "3.34% (inactive)"}
{"molecule": "CC(C)NC(=O)Nc1ccc2c(c1)C(=O)N([C@H](C)CO)C[C@H](C)[C@@H](CN(C)Cc1ccc(C(=O)O)cc1)OCCCC[C@@H](C)O2", "inhibition": "2.11% (inactive)"}
{"molecule": "C[C@@H]1CN([C@H](C)CO)C(=O)Cc2cc(NC(=O)Nc3ccc4c(c3)OCO4)ccc2O[C@@H]1CN(C)CC1CC1", "inhibition": "24.2% (active)"}
{"molecule": "C[C@H](CO)N1C[C@H](C)[C@@H](CN(C)S(=O)(=O)c2cccs2)Oc2ccc(NC(=O)Cc3ccccc3)cc2CC1=O", "inhibition": "19.8% (active)"}
{"molecule": "C[C@@H]1CN([C@H](C)CO)C(=O)Cc2cc(NS(=O)(=O)c3cn(C)cn3)ccc2O[C@H]1CN(C)CC1CC1", "inhibition": "1.45% (inactive)"}
{"molecule": "C[C@@H]1CN([C@H](C)CO)C(=O)Cc2cc(NC(=O)C3CC3)ccc2O[C@H]1CN(C)C", "inhibition": "-6.15% (inactive)"}
{"molecule": "C[C@@H]1CN([C@H](C)CO)C(=O)c2cc(NS(=O)(=O)c3cn(C)cn3)ccc2O[C@@H](C)CCCCO[C@@H]1CN(C)C", "inhibition": "-0.00982% (inactive)"}
{"molecule": "C[C@@H]1CN([C@@H](C)CO)C(=O)c2cccc(NS(C)(=O)=O)c2O[C@@H]1CN(C)Cc1ccncc1", "inhibition": "0.304% (inactive)"}
{"molecule": "C[C@H](CO)N1C[C@H](C)[C@H](CN(C)C(=O)c2ccncc2)OCCCC[C@H](C)Oc2ccc(NS(=O)(=O)c3ccccc3)cc2C1=O", "inhibition": "-1.72% (inactive)"}
{"molecule": "C[C@@H]1CCCCO[C@H](CN(C)C)[C@@H](C)CN([C@H](C)CO)C(=O)c2cc(NC(=O)Cc3ccccc3)ccc2O1", "inhibition": "-1.13% (inactive)"}
{"molecule": "Cc1noc(C)c1S(=O)(=O)Nc1ccc2c(c1)CC(=O)N([C@H](C)CO)C[C@@H](C)[C@@H](CN(C)C(=O)NC(C)C)O2", "inhibition": "-4.94% (inactive)"}
{"molecule": "COc1ccc(S(=O)(=O)Nc2ccc3c(c2)C(=O)N([C@@H](C)CO)C[C@@H](C)[C@@H](CN(C)S(=O)(=O)c2cccs2)O3)cc1", "inhibition": "-0.91% (inactive)"}
